Assay results from paper PMC4552634, “A New Set of Chemical Starting Points with Plasmodium falciparum Transmission-Blocking Potential for Antimalarial Drug Discovery” (PLoS ONE, 2015).
Hit rate of the full screen: of about 13,000 compounds, about 3,200 (25%) showed an effect of 50% or more. The list shows a part of the results.

These compounds were tested on P. falciparum stage V gametocytes. Details: 48 h, 5 µM; inhibitor.
Design: BacTiter-Glo ATP luminescence viability of purified stage V gametocytes in 384-well plates, per cent inhibition versus DMSO
In the case of COc1ccccc1C1CCN(C2CCC(NC(=O)/C=C/c3ccc(C(F)(F)F)cc3F)CC2)CC1 (stereo not drawn) [TCMDC-133486], the “% Inhibition” value was -41.82%.
N#Cc1ccc2c(c1)CCN(CCC1CCC(NC(=O)c3cc4ccccc4[nH]3)CC1)CC2 (stereo not drawn) [TCMDC-139633] was tested, and the “% Inhibition” value was -57.67%.
In the case of CNC(=O)c1cc(F)c(F)cc1Nc1nc(Nc2cccc(CS(C)(=O)=O)c2)ncc1Cl [TCMDC-134060], the “% Inhibition” value was -6.741%.
In the case of CC(C)CCCC(C)(C)NC[C@@H](O)[C@H](Cc1ccccc1)NC(=O)c1cc(NC(C)C)cc(N2CCCCS2(=O)=O)c1 [TCMDC-135206], the “% Inhibition” value was 89.31%.
With COc1cccc(-c2ccc(C(=O)NC3CCN(Cc4ccc(N(C)C)cc4)CC3)s2)c1 [TCMDC-134330] the “% Inhibition” value was 105%.
For CCCNC(=O)C1Cc2cc(OC)c(OC)cc2C2(N1)C(=O)N(Cc1cccc(OC)c1)c1ccccc12 (stereo not drawn) [TCMDC-141464], the “% Inhibition” value was 26.41%.
In the case of O=C(Nc1cccc(-c2ccc(CN3CCC(O)CC3)cc2)c1)c1ccc(Cl)cc1 [TCMDC-132633], the “% Inhibition” value was -6.492%.
For CCOc1ccc2ccccc2c1CNCCCCCCNCc1c(OCC)ccc2ccccc12 [TCMDC-137791], the “% Inhibition” value was 117.2%.
For O=C(NCc1ccc(C(=O)NC2CCCCCC2)cc1)c1ccc(O)c(-c2ccc(Cl)c(Cl)c2)c1 [TCMDC-140846], the “% Inhibition” value was -16.48%.
c1ccc2[nH]c(-c3ccc(-c4ccc(CN5CCC(N6CCCCC6)CC5)cc4)s3)nc2c1 [TCMDC-136787] was tested, and the “% Inhibition” value was 26.44%.
For NC(=O)c1cccc(CN2Cc3ccccc3OC3(CCN(Cc4c[nH]c5cnccc45)CC3)C2)c1 [TCMDC-133382], the “% Inhibition” value was -16.29%.
CCN(CC)c1ccc2nc(N)nc(N)c2c1Cl [TCMDC-137857] was tested, and the “% Inhibition” value was -7.537%.
Cc1cccc2[nH]c(-c3ccc(-c4ccc(CNCc5ccccc5)cc4)cc3)nc12 [TCMDC-132701] was tested, and the “% Inhibition” value was -18.64%.
With COc1ccc(C2CCN(CCCCNC(=O)c3ccc(NC(=O)c4ccc(Cl)cc4)cc3)C2)c(OC)c1 (stereo not drawn) [TCMDC-138281] the “% Inhibition” value was 10.37%.
In the case of CCOc1cc(C(=O)Nc2cccnc2)ccc1-c1nc2cc(Cl)c(Cl)cc2[nH]1 [TCMDC-140059], the “% Inhibition” value was 1.839%.
In the case of CC(C)[C@H](NC(=O)c1ccc(O)c(-c2cccc(C(F)(F)F)c2)c1)C(=O)NCCN1CCCCC1 [TCMDC-140815], the “% Inhibition” value was 44.47%.
CCCCc1ccc(C(=O)Nc2ccc3nc(N4CCN(C)CC4)cc(C)c3c2)cc1 [TCMDC-125570] was tested, and the “% Inhibition” value was -31.24%.
In the case of CN(C)Cc1cccc2[nH]c(-c3csc(Cc4cc(Cl)ccc4OCc4ccccc4)n3)nc12 [TCMDC-132174], the “% Inhibition” value was 97.26%.
In the case of CCn1c(-c2nonc2N)nc2c(-c3cccc(NC(=O)Nc4ccc(C#N)cc4)c3)ncc(OCCCN)c21 [TCMDC-136194], the “% Inhibition” value was 88.46%.
Cc1csc(-c2nc(NCCc3c(C)noc3C)ncc2-c2ccsc2)n1 [TCMDC-125354] was tested, and the “% Inhibition” value was 34.89%.
With Cc1cccc2nc(-c3cccc(-c4cccc(NC(=O)NC5CC5c5ccccc5)c4)c3)[nH]c12 (stereo not drawn) [TCMDC-133254] the “% Inhibition” value was -21.78%.
For FC(F)(F)c1ccc2nc(-c3cccc(-c4cccc(CNCCc5ccncc5)c4)c3)[nH]c2c1 [TCMDC-132847], the “% Inhibition” value was 78.26%.
CS(=O)(=O)Nc1cccc(-c2cnc3[nH]cc(-c4ccc(CCC(=O)O)cc4)c3c2)c1 [TCMDC-136222] was tested, and the “% Inhibition” value was -32.54%.
With Cc1cc(N(C)C)nc(Nc2ccc(NC(=O)C3CCCCC3)cc2)n1 [TCMDC-124978] the “% Inhibition” value was 11.42%.
With NC(N)=NN=C1C=Cc2cccc3cccc1c23 [TCMDC-137662] the “% Inhibition” value was -87.82%.
CC1CN(c2cnn(C/C=C/c3ccc(NC(=O)c4ccc(Cl)cc4)cc3)c(=O)c2Cl)CC(C)N1 (stereo not drawn) [TCMDC-132469] was tested, and the “% Inhibition” value was 77.2%.
In the case of CC1CN(c2ccc(NC(=O)c3ccc(F)cc3)cc2)CCN1Cc1cccc(F)c1 (stereo not drawn) [TCMDC-135016], the “% Inhibition” value was 10.14%.
With CC=CC1CCNC(C(O)c2ccnc3ccc(OC)cc23)C1 (stereo not drawn) [TCMDC-132000] the “% Inhibition” value was 38.01%.
With CCCn1cnc2cc(C(=O)Nc3ccc(-c4cccc(CN(C)C)c4)cc3)ccc2c1=O [TCMDC-132363] the “% Inhibition” value was 8.061%.
In the case of O=c1cc(NCCCNCc2ccc(Cl)c(Cl)c2)[nH]c2ccc(Cl)cc12 [TCMDC-139400], the “% Inhibition” value was 23.89%.
With CC(C)C1=C[C@H]2C[C@]3(C4OCCO4)[C@@H]4CC[C@@H](C)[C@H]4C[C@@]2(C(=O)OCC2COCO2)[C@]13C(=O)OC(c1ccccc1)c1ccccc1 (stereo partly drawn) [TCMDC-131949] the “% Inhibition” value was -14.13%.
COc1cccc2cc(C(=O)N[C@@H](CC(C)C)C(=O)N[C@H](C=NN3CCOC3=O)Cc3ccccc3)oc12 [TCMDC-136074] was tested, and the “% Inhibition” value was -0.683%.
CCCCCCN1CCC(NCc2ccc(C)cc2)CC1 [TCMDC-141667] was tested, and the “% Inhibition” value was -37.31%.
With Cc1cccc2[nH]c(-c3ccc(-c4cccc(CNCCCN5CCCC5=O)c4)cc3)nc12 [TCMDC-132758] the “% Inhibition” value was 19.9%.
For COc1ccc2c(=O)c(I)c(C)[nH]c2c1 [TCMDC-138141], the “% Inhibition” value was 64.56%.
For CCCCCCCN1CC[C@@H](CCCc2ccnc3ccc(OCCN4CCOCC4)cc23)[C@@H](CC)C1 [TCMDC-139815], the “% Inhibition” value was 43.2%.
Cc1ccc(-c2nc(N3CCN(C(=O)c4ccco4)CC3)c3ccccc3n2)cc1 [TCMDC-124779] was tested, and the “% Inhibition” value was -11.86%.
In the case of CSc1c(CNCCCNc2cc(=O)c3ccccc3[nH]2)[nH]c2ccccc12 [TCMDC-140648], the “% Inhibition” value was -17.76%.
For CC1CCN(c2nc(C(=O)Nc3ccc(F)cc3C(F)(F)F)c(C(C)C)s2)CC1 [TCMDC-134661], the “% Inhibition” value was -14.15%.
With Nc1cccc(CNCc2cccc(-c3csc(-c4nc5ccccc5[nH]4)c3)c2)c1 [TCMDC-132925] the “% Inhibition” value was -31.54%.
With CCCN1CCN(CCCNc2c3ccccc3nc3ccccc23)CC1 [TCMDC-137478] the “% Inhibition” value was 97.73%.
For CCOc1ccc(-c2nonc2NC(=O)c2cccs2)cc1OCC [TCMDC-125207], the “% Inhibition” value was 83.06%.
For CCN(CC)C(=NC(=N)NCc1ccc(Cl)cc1)NCCCCCCNC(=NC(=N)NCc1ccc(Cl)cc1)N(CC)CC [TCMDC-131817], the “% Inhibition” value was 120%.
In the case of CCCCNC(=O)C(C)NC(=O)c1ccc(O)c(-c2ccc(Cl)c(Cl)c2)c1 (stereo not drawn) [TCMDC-140838], the “% Inhibition” value was 12%.
With CCc1cc(=O)[nH]c(-n2nc(C)cc2NC(=O)CC(c2ccccc2)c2ccccc2)n1 [TCMDC-124942] the “% Inhibition” value was 38.89%.
Cc1ccccc1CNc1nccc(NCCC(=O)Nc2ccccc2)n1 [TCMDC-134913] was tested, and the “% Inhibition” value was 50.88%.
CCCCC(CC)CN1C(=O)C(c2ccccc2)(c2ccccc2)N=C1N (stereo not drawn) [TCMDC-136814] was tested, and the “% Inhibition” value was -93.32%.
In the case of N#Cc1ccc(N(CC(=O)NCCc2ccc(F)cc2)CC2CC2)c2ccccc12 [TCMDC-135573], the “% Inhibition” value was -38.52%.
c1ccc2c(C3CCN(CCCCOc4ccc5c(c4)CCN(C4CCC4)CC5)CC3)c[nH]c2c1 [TCMDC-136242] was tested, and the “% Inhibition” value was 103%.
O=C(NC1CCC(N2CCC(Cc3ccc(F)cc3)CC2)CC1)c1cc2ccccc2[nH]1 (stereo not drawn) [TCMDC-132894] was tested, and the “% Inhibition” value was 45.26%.
CC(C)(C)c1ccc(CNC(=O)c2cc(CNC3CCC(N)CC3)ccc2O)cc1 (stereo not drawn) [TCMDC-140776] was tested, and the “% Inhibition” value was 87.73%.
With COc1ccc2nccc([C@@H](O)CN3CCC(NC(=O)C(c4cc5ccccc5o4)N4CCN(c5ccccc5OC)CC4)CC3)c2c1 (stereo partly drawn) [TCMDC-140991] the “% Inhibition” value was 13.75%.
With CN1CCC(C(=O)N(Cc2ccc(-c3ccc(CNCCc4ccccc4)cn3)cc2)Cc2cccc(F)c2)CC1 [TCMDC-141553] the “% Inhibition” value was 18.34%.
In the case of CS(=O)(=O)c1ccc(CNCc2ccc(-c3cccc(-c4nc5ccccc5[nH]4)c3)cc2)cc1.O=C(O)C(F)(F)F [TCMDC-132557], the “% Inhibition” value was -11.29%.
O=C(Nc1cccc(-c2ccc(CN3CCCC3)cc2)c1)c1ccc(F)cc1 [TCMDC-132636] was tested, and the “% Inhibition” value was -0.2818%.
For COc1cc(Cc2cnc(N)nc2N)cc(OC)c1OCCCCC(=O)O [TCMDC-137352], the “% Inhibition” value was 14.26%.
For O=c1c2ccccc2[nH]c2nc3ccccc3c(Nc3ccccc3)c12 [TCMDC-141996], the “% Inhibition” value was 28.3%.
In the case of CC1CN(c2cnn(C/C=C/c3ccc(NC(=O)c4ccc([N+](=O)[O-])cc4)cc3)c(=O)c2Cl)CC(C)N1 (stereo not drawn) [TCMDC-132467], the “% Inhibition” value was 91.62%.
In the case of COCn1ccc2c3c(N)nc(N)nc3ccc21 [TCMDC-137505], the “% Inhibition” value was 0.2853%.
O=S(=O)(NCCN1CCCC1)c1ccc(-c2ccc(CNCc3ccc(F)cc3)cc2)s1 [TCMDC-132284] was tested, and the “% Inhibition” value was 66.59%.
For CC(C)CNCc1cccc(-c2cccc(CNCCCN3CCN(C)CC3)c2)c1 [TCMDC-140483], the “% Inhibition” value was 101.9%.
Cc1cc(N[C@@H](Cc2ccccc2)C(=O)NCc2cccs2)nc(NCCc2ccccc2)n1 [TCMDC-134775] was tested, and the “% Inhibition” value was 70.11%.
In the case of Oc1cc(-c2nc(-c3ccccc3)[nH]c2-c2ccncc2)ccc1Cl [TCMDC-139660], the “% Inhibition” value was -47.58%.
In the case of CCN(CCCN1CCCCC1)c1nccc(Nc2ccc(Cl)cc2)n1 [TCMDC-137046], the “% Inhibition” value was 6.161%.
In the case of CCCCc1cc(NCc2ccncc2)nc(Nc2ccc(C)cc2)n1 [TCMDC-134000], the “% Inhibition” value was -5.693%.
In the case of COc1ccccc1CNCC(O)c1cc(C(F)(F)F)ccc1C(F)(F)F (stereo not drawn) [TCMDC-140376], the “% Inhibition” value was 33.11%.
For O=c1cc(NCCCNCc2cccc3c2OC(F)(F)O3)[nH]c2ccccc12 [TCMDC-139425], the “% Inhibition” value was -37.26%.
In the case of Cc1ccc(NC(=O)N2CCCN(CCCCCNC(=O)/C=C/c3ccc(Cl)c(Cl)c3)CC2)cc1 [TCMDC-135744], the “% Inhibition” value was -49.55%.
For CC(C)(C)c1ccc(CN2CCC(NC(=O)c3ccc(-c4cccc(F)c4)s3)CC2)cc1 [TCMDC-134350], the “% Inhibition” value was -0.6628%.
For O=C(c1ccc([N+](=O)[O-])o1)N1CCC(c2cn(Cc3cccc(F)c3)c3ccccc23)CC1 [TCMDC-124804], the “% Inhibition” value was 44.33%.
In the case of CN(Cc1cccc(O)c1)C1CCN(c2cc(NC(=O)c3ccc(F)cc3)ccn2)C1 (stereo not drawn) [TCMDC-134955], the “% Inhibition” value was -27.34%.
For Cc1cc(=O)c(-c2ccc(S(=O)(=O)c3ccc(Cl)cc3)cc2)c(C)[nH]1 [TCMDC-137417], the “% Inhibition” value was 53.38%.
